RORgamma inh: qHTS for inhibitors of ROR gamma transcriptional activity; hit rate 5.4% among 310,000; Drosophila S2 Gal4-RORgamma UAS-luciferase reporter, 20 h; Potency, µM (top dose mostly 53.6 µM), for the others: at the top dose activity change, negative = inhibition, hits mostly inhibitors; Nuclear receptor ROR-gamma (Mus musculus), P51450; further: potency means the concentration at half of the fitted maximal effect; on the % scale 0 is the no-effect control and ±100 the full control effect; nearly all actives have a fitted effect of over 60% in size
Target sequence (P51450 whole entry, looked up, the tested form may be a part): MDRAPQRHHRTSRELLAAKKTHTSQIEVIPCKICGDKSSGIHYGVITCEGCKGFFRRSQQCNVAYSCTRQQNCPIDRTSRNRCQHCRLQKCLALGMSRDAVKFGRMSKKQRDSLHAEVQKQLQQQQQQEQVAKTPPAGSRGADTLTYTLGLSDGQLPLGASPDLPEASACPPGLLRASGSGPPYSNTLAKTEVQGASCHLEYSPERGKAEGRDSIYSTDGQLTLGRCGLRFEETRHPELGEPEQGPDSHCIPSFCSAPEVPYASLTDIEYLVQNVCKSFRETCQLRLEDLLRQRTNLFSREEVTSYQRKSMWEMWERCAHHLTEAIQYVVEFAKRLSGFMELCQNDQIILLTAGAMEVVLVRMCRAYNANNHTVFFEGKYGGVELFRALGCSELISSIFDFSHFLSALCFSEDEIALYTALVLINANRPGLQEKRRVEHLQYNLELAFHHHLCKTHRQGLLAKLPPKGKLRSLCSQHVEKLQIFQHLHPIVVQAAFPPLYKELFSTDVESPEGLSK
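Stable Schneider cell line, Gal4 DNA-binding domain fused to ROR gamma, UAS-luciferase. Cmpd 1 hr RT → CuSO4 700 uM final → 20 hr RT → luciferase reagent 10 min → luminescence.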
TRPV1 agonist: HTS Assay for Compounds that Act as Agonists of the Vanilloid Receptor 1 | Transient receptor potential cation channel subfamily V member 1 (Homo sapiens), Q8NER1 | TRPV1-expressing cells, Fluo-8 calcium influx, agonist mode | activation, % at 8.33 µM | hit rate 0.19% among 320,000 | AID 540275, 2011; in the data active means activation above about 80%; inconclusive means between about 30% and that limit; further: 0% is about no effect
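Fluo-8 calcium influx in TRPV1-expressing cells, kinetic read (ex 480/em 520 nm). Compound added and read 3 min for agonist activity, followed by capsaicin at EC20 final and 2 min further read for enhancement.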
Gal4-VP16 FLuc: VP16 counterscreen qHTS for inhibitors of ROR gamma transcriptional activity; Drosophila S2 Gal4-VP16 UAS-luciferase, luminescence, 20 h; Potency, µM (titrated, usually from 53.6 µM), for the others: at the highest dose activity, negative = inhibition, most hits filed as inhibitors; hit rate 3.5% among 310,000;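 further: Gal4-VP16 expression switched on by copper sulfate through the metallothionein promoter; potency means the concentration at half of the fitted maximal effect; on the % scale 0 is the no-effect control and ±100 the full control effect; nearly all actives have a fitted effect of over 50% in size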
uPA surface inh: qHTS for Inhibitors of Cell Surface uPA Generation. cell surface uPA generation assay, qHTS. Potency, µM (doses to about 38.3 µM), for inactives: at the top dose activity change, negative = inhibition, hits mostly inhibitors. hit rate 0.31% among 330,000. AID 540303, 2011; active means well fitted inhibition curve with a large enough effect; inconclusive means small, poorly fitted or top-dose-only effect; inactive means no such curve, though single readings can be large or run the other way; tested in mouse RAW 264.7 cells; further: potency means the concentration at half of the fitted maximal effect; on the % scale 0 is the no-effect control and ±100 the full control effect; nearly all actives have a fitted effect of over 55% in size
TRPV1 potentiator: HTS Assay for Compounds that Act as Potentiators of the Vanilloid Receptor 1; Transient receptor potential cation channel subfamily V member 1 (Homo sapiens), Q8NER1; TRPV1-expressing cells, Fluo-8 calcium influx, capsaicin EC20 potentiation; potentiation, % at 8.33 µM; hit rate 0.02% among 320,000; AID 540277, 2011; in the data active means potentiation above about 80%; inconclusive means between about 30% and that limit; further: 0% is about no effect
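TRPV1-expressing cells were cultured overnight at 35.5C and loaded with Fluo-8 calcium dye for 40 to 90 min at room temperature. After a 10 s baseline, compound was added and calcium influx was read kinetically for 3 min (ex 480/em 520 nm).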
The depositor's hits bear a star; ? = inconclusive; nt = no result shown; [ ] = another dose, or the depositor's remark. Only some compounds are listed: those with a hit (about 5.8% of all), similar ones and a draw of the others. Unless noted, the call rests on the fitted dose curve; in most records, active means well fitted curve in the direction sought with a large enough effect; inconclusive means small, poorly fitted or top-dose-only effect, or another doubt; inactive means no such curve, though single readings can be large; an effect the other way counts as inactive or inconclusive.

SMILES | RORgamma inh | TRPV1 agonist | Gal4-VP16 FLuc | uPA surface inh | TRPV1 potentiator
CCOc1ccc(N(CC(=O)Nc2cccc(OC)c2)S(=O)(=O)c2c(C)noc2C)cc1 | ? | 8 | ? | -24% | 3
Oc1c(Cl)cc(Cl)cc1Sc1cc(Cl)cc(Cl)c1O | ? | 0 | 13µM* | nt | 2
Cc1ccc(-n2c(C)cc(C(=S)N3CCOCC3)c2C)cc1C | 14µM* | 16 | -28% | -1% | -10
COc1ccc(C2=NNC(c3cc(Cl)cc4c3OCOC4)C2)c(O)c1 (stereo not drawn) | -6% | -7 | -3% | nt | -2
O=C(NC(=S)Nc1nc(-c2ccc(Cl)cc2)cs1)c1cccs1 | 0.79µM* | -4 | 4% | 2% | 7
CCNC(=S)N/N=C/c1ccc(OCC(=O)Nc2ccc(OC)cc2)c(OC)c1 | 4.5µM* | 1 | ? | 3% | 5
N#C/C(=N\Nc1cccc([N+](=O)[O-])c1)C(=O)c1ccc(Br)cc1 | 4.5µM* | 2 | 5µM* | -21% | 11
O=C(N/N=C\c1ccccn1)C1c2ccccc2Oc2ccccc21 | 7.9µM* | ? | ? | 8% | -15
COC(=O)c1c(NC(=O)CN2CCCC(C)C2)c2c(C)cccc2n1C (stereo not drawn) | -37% | 1 | -8% | -5% | -30
O=C(c1cccnc1)N1CCC(Oc2ccc(C(=O)N3CCCCO3)cc2)CC1 | ? | 0 | -3% | -15% | 6
CCNc1ncc2ncc(=O)n(Cc3ccc(F)cc3)c2n1 | -1% | nt | -10% | nt | nt
Cc1ccc(-c2cnc(N)n2C)cc1C | 20µM* | 2 | ? | 0% | 4
Cc1ccc(NC(=S)NCC2CCN(C(C)c3ccccc3)C2)cc1 (stereo not drawn) | ? | -2 | ? | 0% | 2
COc1ccc(-n2nc(C#N)c(Cl)cc2=O)cc1 | 10µM* | 1 | 13µM* | -7% | 10
Cc1nnc(SCC(=O)N2CCN(C(=O)c3ccco3)CC2)n1-c1ccccc1 | -1% | 2 | -8% | -4% | 1
COc1ccccc1-c1n[nH]c(=S)n1Cc1ccccc1 | ? | 0 | ? | 1% | -2
CCc1ccc(N/C(SCc2cccc(F)c2)=C(/C#N)C(=O)NCc2ccco2)cc1 | 1.6µM* | 20 | 6.3µM* | nt | -5
O=[N+]([O-])c1ccc(NC(=S)N2CCN(c3ccc(F)cc3)CC2)cc1 | -19% | 12 | -15% | -5% | 0
COc1ccc(CCNCC(=O)Nc2ccc(OC(F)(F)F)cc2)cc1OC | 13% | ? | 3% | 15% | -7
COc1ccc(/C=N/Nc2cc(C)nc3ccccc23)cc1 | ? | -1 | ? | -14% | 15
OC(c1cc(-c2ccc(C(F)(F)F)cc2)nc(C(F)(F)F)c1)C1CCCCN1 (stereo not drawn) | ? | 27 | 22µM* | -18% | -7
COc1ccc(CNC(=O)Cn2nc(C(F)(F)F)c(Br)c2C)cc1 | 5% | -3 | 0% | -4% | 2
O=S(=O)(c1ccc2c(c1)OCCO2)N1CCN(c2ncnc3sccc23)CC1 | ? | 7 | 11µM* | -12% | -5
CCCCN(CC)S(=O)(=O)c1ccc(C(=O)Nc2nnc(-c3ccccc3Cl)o2)cc1 | ? | 9 | 0.79µM* | nt | 19
CCc1ccc(NC(=S)N2CCCC2)cc1 | ? | 22 | -23% | -5% | -11
SMILES | RORgamma inh | TRPV1 agonist | Gal4-VP16 FLuc | uPA surface inh | TRPV1 potentiator
CC(C)(C)c1nnc(N/N=C/c2ccc(Br)cc2)n(N)c1=O | 2.8µM* | 5 | 2.8µM* | -3% | 12
O=C(Nc1nnc(-c2ccncc2)o1)c1ccccc1 | 3.2µM* | -9 | 5µM* | 5% | -1
CCCc1cc(=O)oc2c3c(c(Cl)cc12)OCN(CCCO)C3 | -15% | 3 | -2% | nt | 4
CCCN(CC1CC1)c1nc(C)nc(Nc2c(Cl)cc(Cl)cc2Cl)c1Cl | 3.5µM* | nt | -4% | 6% | nt
CN(C)c1ccc(-c2ccccc2)nn1 | -27% | 0 | -14% | -3% | 6
O=[N+]([O-])c1ccc2[nH]c(=S)[nH]c2c1 | nt | nt | nt | -2% | nt
COc1ccc(C2CC(c3ccccc3)Nc3nc(NC(=O)c4ccco4)nn32)cc1 (stereo not drawn) | 6.3µM* | -2 | 7.1µM* | 4% | -3
CCNC(=O)Nc1ccc(-n2nc(C)c(C(=O)OCC)c2C)nc1 | 7% | -2 | 7% | -9% | 16
Cn1cccc1C(=O)N1CCC2(CC1)CCN(c1ccccn1)CC2 | 28% | nt | -6% | nt | nt
CN(CC1CCCO1)S(=O)(=O)c1ccc(C(=O)Nc2nnc(-c3ccccc3)o2)cc1 (stereo not drawn) | 0.63µM* | 0 | 0.56µM* | ? | -3
O=C(Nc1ccccc1)N1CC2(CCN(S(=O)(=O)c3ccccc3)CC2)C1 | 23% | nt | ? | nt | nt
O=C(N/N=C(\c1ccccc1)c1cccnc1)c1cccc(F)c1 | 0.13µM* | ? | nt | 3% | -9
COc1ccc(C2C3C=CCCC3(C)C(=O)N2Cc2ccccc2)cc1Cl (stereo not drawn) | 31% | nt | -17% | nt | nt
CCOC(=O)Cn1c(=O)c(C#N)cn(C(C)C)c1=O | -15% | 3 | 1% | 9% | -5
CC(C)CC(CSc1ccc(Br)cc1)N1CCN(CC(C)C)CCC1=O (stereo not drawn) | 13% | nt | -10% | nt | nt
CC(=O)Nc1ccc2c(c1)n(C)c(=O)n2C | -1% | 2 | 0% | 6% | -9
CC(C)(C)[C@H]1COC(=O)[C@H](NC(=O)OCC2c3ccccc3-c3ccccc32)C/C=C\C[C@@H](CC(=O)N[C@H](CO)Cc2ccccc2)C(=O)N1 | nt | nt | nt | -21% | nt
CCCCNC(=O)NNc1nc(Cl)cc(C)c1C#N | -26% | -1 | 14µM* | ? | -8
CC(C)n1c(O)c(N=NC(=O)CNC(=O)CCc2ccccc2)c2ccccc21 | 1% | 9 | -2% | 1% | -4
CCN(CC)S(=O)(=O)c1cc(OC)ccc1N=Nc1ccc(O)c2ncccc12 | 1.3µM* | 0 | 1.3µM* | ? | 9
Cc1ccc(-n2c(-c3ccc(Br)cc3)c[n+]3c2CCc2ccc4cccnc4c2-3)cc1 | 7.1µM* | 1 | 1.4µM* | nt | 3
CC(C)Oc1ccc(C(=O)Nc2ncn[nH]2)cc1 | ? | 1 | ? | -1% | -8
S=c1[nH]nc(-c2ccc(Br)o2)n1Cc1ccccc1 | 6.3µM* | 1 | 13µM* | nt | 3
CN1CCN(C(=O)c2cccc(NS(=O)(=O)c3ccc(Br)cc3)c2)CC1 | nt | 1 | nt | -1% | 24
COc1cccc2c1OCC(C(=O)Nc1nccs1)=C2 | 11µM* | 1 | ? | -9% | 23

Source: PubChem BioAssay (National Center for Advancing Translational Sciences (NCATS))
